Results on 19 molecules are retold here after PubChem BioAssay (EPA / NIEHS).

Inconclusive results are not listed. Calls of active or inactive are those of the source. Rule for the calls, unless noted: active = hit-call score of the fitted dose curve at least 0.9, where 1 is the maximum; inconclusive = response in the unintended direction; inactive = score below 0.9.

The nature of assay [1]: CCTE_Shafer_MEA_acute_AB: CCTE's Alamar Blue Assay for Cytotoxicity in the Neural Acute Assay, Shafer Lab (AID 2284069).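 Note: active compounds lower the viability signal compared with DMSO wells.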 In short, it runs like this: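 Metabolic activity in chemically exposed rat cortical neurons (MEA cultures, day 13/15 post-plating) measured via CellTiter Blue resazurin reduction, 544/590 nm fluorescence; fitted relative to DMSO, with signal loss indicating reduced viability.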
For orientation: The colour change of resazurin is a common sign of viable cells or microbes.

The nature of assay [2]: CCTE_Shafer_MEA_acute_LDH: CCTE's Lactate Dehydrogenase Assay for Cytotoxicity in the Neural Acute Assay, Shafer Lab (AID 2284086).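 Note: active means LDH release rises above DMSO vehicle level.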 In short, it runs like this:
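Rat cortical neurons cultured on microelectrode arrays; baseline 40-min recording, compound added, second 40-min recording; medium then sampled for released LDH (colorimetric kit, 490 nm). DMSO = negative control.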

Assay [3] can be described thus: CCTE_Shafer_MEA_dev_per_burst_interspike_interval: CCTE's Neural Network Formation Assay for Burst Interspike Interval, Shafer Lab (AID 2284044; active = hit-call score of the fitted dose curve at least 0.9, where 1 is the maximum; inactive = score below 0.9;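 note: mean spike spacing inside bursts as AUC over recordings on days 5 7 9 12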). In short, it runs like this: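 Neurons from rat cortex plated onto PEI-coated MEA wells with laminin […] at 1.5 x 10^5 cells/well, then treated from day 0. Media and compound fully replaced on DIV 5 and 9. Extracellular spontaneous firing recorded four times; interspike interval per burst summarised as AUC.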

Assay [4] in a line: CCTE_Shafer_MEA_dev_burst_duration_mean: CCTE's Neural Network Formation Assay for Mean Burst Duration, Shafer Lab (AID 2284045; active = hit-call score of the fitted dose curve at least 0.9, where 1 is the maximum; inactive = score below 0.9). A digest of the protocol: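 Primary rat cortical neurons on PEI-coated 16-electrode MEA wells, exposed from plating through day 12 with compound renewed at DIV 5 and 9; spontaneous activity recorded days 5, 7, 9, 12. Well-mean burst duration collapsed as trapezoidal AUC, fitted for loss versus DMSO.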

The nature of assay [5]: CCTE_Shafer_MEA_dev_interburst_interval_mean: CCTE's Neural Network Formation Assay for Mean Interburst Interval, Shafer Lab (AID 2284046; active = hit-call score of the fitted dose curve at least 0.9, where 1 is the maximum; inactive = score below 0.9;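 note: curve fitted for decrease in interburst interval relative to DMSO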). A digest of the protocol: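 Developing rat cortical networks on 48-well MEAs receive compound from the day of plating. Burst intervals from each active electrode are averaged per well, and AUC over the recording days is fitted in the negative direction against DMSO.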

A short description of assay [6]: CCTE_Shafer_MEA_dev_inter_network_spike_interval_mean: CCTE's Neural Network Formation Assay for Mean Inter-network Spike Interval, Shafer Lab (AID 2284047; active = hit-call score of the fitted dose curve at least 0.9, where 1 is the maximum; inactive = score below 0.9). A digest of the protocol: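 Rat cortical cultures, 1.5 x 10^5 cells/well on 48-well MEA plates; continuous exposure days 0–12, medium and compound refreshed DIV 5, 9. Mean time between consecutive network-spike peaks; AUC across DIV 5/7/9/12; DMSO baseline, negative fitting direction.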

Assay [7] is described as follows: CCTE_Shafer_MEA_dev_network_spike_number: CCTE's Neural Network Formation Assay for Number of Network Spikes, Shafer Lab (AID 2284048; active = hit-call score of the fitted dose curve at least 0.9, where 1 is the maximum; inactive = score below 0.9;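 note: synchronized bursts across electrodes counted on days 5 7 9 12 and integrated as AUC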;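 for AC50: fit as a loss of signal meaning fewer network spikes than DMSO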). A digest of the protocol: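 Primary rat cortical neurons were seeded at 1.5 x 10^5 cells/well on PEI-coated 16-electrode MEA wells with laminin, exposed from plating day 0, compound renewed at DIV 5 and 9. Network spikes were recorded on days 5, 7, 9, 12 and summarized as trapezoidal AUC versus DMSO.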

Assay [8] can be described thus: CCTE_Shafer_MEA_dev_network_spike_peak: CCTE's Neural Network Formation Assay for Mean Number of Electrodes in Network Spike, Shafer Lab (AID 2284049; active = hit-call score of the fitted dose curve at least 0.9, where 1 is the maximum; inactive = score below 0.9;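 for AC50: fitted for loss of signal meaning fewer electrodes in network spikes than DMSO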). A digest of the protocol: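 Continuous 12-day exposure of rat cortical cultures, starting at plating, on MEA plates. Endpoint: electrodes participating in network-spike peaks, AUC across DIV 5–12, DMSO as negative control.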

The nature of assay [9]: CCTE_Shafer_MEA_dev_spike_duration_mean: CCTE's Neural Network Formation Assay for Mean Spike Duration, Shafer Lab (AID 2284051; active = hit-call score of the fitted dose curve at least 0.9, where 1 is the maximum; inactive = score below 0.9;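 note: mean network spike duration pooled as area under curve over DIV 5 to 12 recordings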;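 for AC50: potency for a decrease in mean network spike duration versus DMSO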). A digest of the protocol:
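Readout is the average length of network spikes, clustered firing across electrodes, summed over DIV 5, 7, 9 and 12 as area under the curve. Neurons from rat cortex developed networks on MEA plates under continuous 12-day exposure.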

Assay [10] is described as follows: CCTE_Shafer_MEA_dev_network_spike_duration_std: CCTE's Neural Network Formation Assay for Standard Deviation of Network Spike Duration, Shafer Lab (AID 2284052; active = hit-call score of the fitted dose curve at least 0.9, where 1 is the maximum; inactive = score below 0.9;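 note: hits are decreases in network spike duration SD versus DMSO vehicle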). In short, it runs like this: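 Read-out is the trapezoidal area-under-the-curve across recordings made on days 5, 7, 9 and 12, fitted in the negative direction against DMSO baseline. Neurons were primary rat cortical cells treated from day 0, with treatment renewed at each feed.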

The nature of assay [11]: CCTE_Shafer_MEA_dev_per_network_spike_spike_number_mean: CCTE's Neural Network Formation Assay for Mean Number of Spikes in a Network Spike, Shafer Lab (AID 2284053; active = hit-call score of the fitted dose curve at least 0.9, where 1 is the maximum; inactive = score below 0.9;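 for AC50: fitted as decrease in spikes per network spike relative to DMSO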). In short, it runs like this:
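Continuous twelve-day exposure of developing rat cortical networks grown over 16 microelectrodes per well; spontaneous firing is captured at four time points, and the per-network-spike spike number is integrated over development by trapezoidal AUC.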

The nature of assay [12]: CCTE_Shafer_MEA_dev_per_network_spike_spike_percent: CCTE's Neural Network Formation Assay for Percent of Spikes in a Network Spike, Shafer Lab (AID 2284054; active = hit-call score of the fitted dose curve at least 0.9, where 1 is the maximum; inactive = score below 0.9). In short, it runs like this:
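Primary rat cortical neurons on 16-electrode MEA wells (PEI-coated, laminin at plating), exposed from day 0 with renewal at DIV 5 and 9; spikes within 0.05 s of network-spike peaks over total spikes, AUC across days 5, 7, 9, 12.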

Assay [13] is described as follows: CCTE_Shafer_MEA_dev_LDH: CCTE's Lactate Dehydrogenase Assay for Cytotoxicity in the Neural Network Formation Assay, Shafer Lab (AID 2284068).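 Note: exposure for twelve days from plating with re-dosing on DIV 5 and 9.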 A digest of the protocol: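 Cytotoxicity companion to network-formation recordings: rat cortical neurons received compound over 12 days of development, re-dosed at DIV 5 and 9 feeds. Viability was inferred from LDH enzyme activity relative to DMSO.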

The nature of assay [14]: CCTE_Shafer_MEA_dev_AB: CCTE's Alamar Blue Assay for Cytotoxicity in the Neural Network Formation Assay, Shafer Lab (AID 2284083).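 Note: twelve days of exposure from plating with re-dosing on DIV 5 and 9.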 In short, it runs like this: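 Fluorescent resazurin reduction serves as the viability read-out, with DMSO as negative control and baseline. Cells were primary rat cortical neurons grown on MEA plates and dosed from day 0 to day 12, treatment renewed on DIV 5 and 9.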

A short description of assay [15]: CCTE_Shafer_MEA_dev_mutual_information_norm: CCTE's Neural Network Formation Assay for Mutual Information Normalization, Shafer Lab (AID 2284091; active = hit-call score of the fitted dose curve at least 0.9, where 1 is the maximum; inactive = score below 0.9;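 for AC50: mutual information between electrodes summarised as area under curve across four recording days; potency is for a decrease in mutual information relative to DMSO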). A digest of the protocol:
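Rat cortical cultures, 48-well MEA, continuous exposure DIV 0–12 with full media/compound change DIV 5 and 9. Readout: inter-electrode mutual information, AxIS adaptive spike detection; AUC across DIV 5/7/9/12 recordings; DMSO baseline, negative fitting direction.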

The nature of assay [16]: CCTE_Shafer_MEA_dev_correlation_coefficient_mean: CCTE's Neural Network Formation Assay for Mean Correlation Coefficient, Shafer Lab (AID 2284093; active = hit-call score of the fitted dose curve at least 0.9, where 1 is the maximum; inactive = score below 0.9;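 for AC50: well mean pairwise spike train correlation integrated as AUC over recording days 5 to 12; potency fitted for loss of correlation relative to DMSO vehicle wells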). In short, it runs like this: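 Read-out: well-mean correlation coefficient of spike trains between electrode pairs, collapsed over four recording days as trapezoidal area-under-the-curve. Developing rat cortical neuron networks grown on MEAs received test chemical continuously from plating.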

For the next assay, the system named is DIO2 (gene 1734). The assay can be described thus: CCTE_GLTED_hDIO2: CCTE's human Deiodinase 2 (DIO2) Inhibition Assay, Great Lakes Toxicology and Ecology Division (GLTED) Lab (AID 2284050). A digest of the protocol: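 hDIO2 enzyme + test chem, 3 h → free iodide from substrate; step 2: Sandell-Kolthoff (Ce IV reduction by As, iodide-catalysed), spectrophotometric read. Triplicate plates; DMSO = baseline.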

For the next assay, the system named is DIO3 (gene 1735). The assay can be described thus: CCTE_GLTED_hDIO3: CCTE's human Deiodinase 3 (DIO3) Inhibition Assay, Great Lakes Toxicology and Ecology Division (GLTED) Lab (AID 2284055).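 For AC50: potency is for inhibition seen as loss of released iodide signal.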 In short, it runs like this:
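Absorbance from the Sandell-Kolthoff reaction reports iodide released by human DIO3 during a 3-hour incubation with chemical. Inhibition scored as signal loss against DMSO controls.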

Assay [17] is described as follows: IUF_NPC1b_proliferation_BrdU_72hr: Leibniz Research Institute for Environmental Medicine (IUF) 72-hour Neural Progenitor Cell Bromodeoxyuridine (BrdU) Proliferation Assay (NPC1b) (AID 2284207; active = hit-call score of the fitted dose curve at least 0.9, where 1 is the maximum; inactive = score below 0.9). In short, it runs like this:
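hNPC spheres (primary, GW 16-19 fetal cortex), single sphere/well, EGF+FGF medium; 72 h compound, no renewal; BrdU pulse last 16 h; luminescent ELISA; activity vs DMSO baseline; growth-factor withdrawal as positive control.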

Assay [18] is described as follows: IUF_NPC1a_proliferation_area_72hr: Leibniz Research Institute for Environmental Medicine (IUF) 72-hour Neural Progenitor Cell Proliferation Area Assay (NPC1a) (AID 2284208; active = hit-call score of the fitted dose curve at least 0.9, where 1 is the maximum; inactive = score below 0.9). A digest of the protocol: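 Spheres of 0.3 mm are plated singly in growth-factor medium and exposed from day 0. After three days at 37C and 5% CO2, sphere area is measured by phase contrast imaging, with activity referenced to DMSO.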

For the molecule `CC(O)CC(C)(C)O` (configuration not stated), the call in assay [1] and in assay [2] was inactive.

Take `CN1C(=O)CC[C@H]1c1cccnc1`: the outcome in assay [3], in [4], in assay [5], in assay [6], in assay [7] and in [8] was inactive. The outcome in [9], in assay [10], in assay [11], in assay [12], in assay [13] and in [1] was inactive. For the same molecule, the molecule was classed as inactive in assay [14], in assay [15] and in assay [16].

By AC50 is commonly meant the concentration giving half of the maximal activity seen. Regarding `NCc1cccc(C2CCN(C(=O)c3ccc(C#Cc4ccccc4F)o3)CC2)c1`, the AC50 was 30.6 µM (active) in the assay on DIO2 (gene 1734) and 23.3 µM (active) with DIO3 (gene 1735). Moreover, the molecule was called inactive in assay [1] and in assay [2].

With `CC(C)(C)c1csc(-c2cc3cc(OCc4ccccc4CC(=O)O)ccc3o2)n1`, the AC50 with DIO2 (gene 1734) was 120 µM (active); in the assay with DIO3 (gene 1735) it was 148 µM (active).

Turning to `CN1C(=O)N(c2ccccc2Br)Cc2cnc(Nc3ccc4c(c3)OCC(CO)O4)nc21` (configuration not stated), the outcome in the assay with DIO2 (gene 1734) was inactive.

For the molecule `CC/C(=C(/CC)c1ccc(O)cc1)c1ccc(O)cc1`, the call in assay [3], in assay [4], in assay [5], in [6], in assay [10] and in assay [1] was inactive. Moreover, in [14], the result was inactive. The AC50 in assay [7] is 0.077 µM (active); in assay [8], 11.3 µM (active); in [9], 15 µM (active); in assay [11], 5.65 µM (active); in assay [12], 3.87 µM (active); in assay [13], 19.5 µM (active). In addition, the AC50 was 0.864 µM (active) in assay [15] and 5.98 µM (active) in assay [16].

Consider `CO[C@H]1/C=C/O[C@@]2(C)Oc3c(C)c(O)c4c(O)c(c(/C=N/N5CCN(C)CC5)c(O)c4c3C2=O)NC(=O)/C(C)=C\C=C\[C@H](C)[C@H](O)[C@@H](C)[C@@H](O)[C@@H](C)[C@H](OC(C)=O)[C@@H]1C`, for which the call in [1] and in [2] was inactive.

`OC12N=C(c3ccccc3)SC1Cc1cc(Cl)ccc12` (configuration not stated): the AC50 is 72.5 µM (active) with DIO2 (gene 1734) and 86.5 µM (active) in the assay with DIO3 (gene 1735). Besides, the result in [1] and in [2] was inactive.

As to `Cc1cc2c(cc1C(F)(F)F)N(C(=O)Nc1ccc(Oc3cccnc3C)nc1)CC2`, the call in assay [1] and in [2] was inactive.

Consider `O=c1[nH]sc2ccccc12`, for which the result in assay [1] and in [2] was inactive.

For the molecule `CC(C)(C)c1cc(/C=C2\SC(N)=NC2=O)cc(C(C)(C)C)c1O`, the AC50 with DIO2 (gene 1734) is 30.3 µM (active); in the assay with DIO3 (gene 1735), 19.9 µM (active). Further, in assay [1], the molecule was classed as inactive.

For the molecule `O=C1O[C@H]([C@@H](O)CO)C(O)=C1O`, the call in assay [3], in assay [4], in [5], in assay [6], in [7] and in assay [8] was inactive. The molecule was classed as inactive in assay [9], in [10], in [11], in assay [1], in assay [14] and in assay [2]. Further, the outcome in assay [15], in assay [16] and in assay [18] was inactive. Also, in assay [17], the half-maximal activity concentration (AC50) is 0.215 µM (active).

As for `CCOC(=O)O[C@H](C)OC(=O)c1ccc2c(c1)cc(C(=O)NC1CCN(C(C)C)CC1)n2Cc1cc(-c2ccc(Cl)s2)on1`, the figures for the AC50 in the assay on DIO2 (gene 1734) and in the assay with DIO3 (gene 1735) were 45.2 µM (active) and 1.16 µM (active), respectively.

As for `CN(C)C(=O)C1(N2CCCCC2)CCN(CC[C@@]2(c3ccc(Cl)c(Cl)c3)CN(C(=O)c3ccccc3)CCO2)CC1`, the AC50 with DIO2 (gene 1734) was 73.9 µM (active). The molecule was called inactive (in the assay with DIO3 (gene 1735); in assay [1]; in [2]).

Regarding `CN(C[C@@H](CC[N+]12CCC(C3CCCCC3)(CC1)CC2)c1ccc(Cl)c(Cl)c1)C(=O)c1cc(C(F)(F)F)cc(C(F)(F)F)c1`, the AC50 was 37.8 µM (active) with DIO2 (gene 1734), 81.9 µM (active) in the assay on DIO3 (gene 1735) and 20 µM (active) in assay [1]. In addition, the molecule was classed as inactive in assay [2].

Turning to `COc1cc(C(=O)NC2CCN(C)CC2)ccc1Nc1ncc2c(n1)N(C1CCCC1)CC(F)(F)C(=O)N2C`, the call in assay [1] and in [2] was inactive.

For the molecule `c1ccc2n[nH]nc2c1`, the outcome in assay [1] and in assay [2] was inactive.

As for `CCCCCCCCCCCCO`, the outcome (in the assay with DIO2 (gene 1734); in assay [1]) was inactive. For the same molecule, the AC50 with DIO3 (gene 1735) is 82.6 µM (active).

Regarding `CC(=O)N1CCN(c2ccc(OC[C@H]3CO[C@](Cn4ccnc4)(c4ccc(Cl)cc4Cl)O3)cc2)CC1`, the molecule was classed as inactive in assay [1] and in assay [2].
